Results from the supplement of paper PMC11732987, “Enantioselective OTUD7B fragment discovery through chemoproteomics screening and high-throughput optimisation” (Communications Chemistry, 2025).

Columns and labels:
Assay in all cases: log2 ratio of Biotin-Ahx-Ub-VS probe labelling (fragment/DMSO); higher = less target engagement (more negative = stronger competition), active = hit call of the paper (q ≤ 0.05, log2 ratio ≤ -1)
Details in all cases: compound concentration: 200 uM; treatment time: 3 h
OTUD6B = target: T1, OTUD6B (UniProt Q8N6M0)
T1 sequence (whole entry): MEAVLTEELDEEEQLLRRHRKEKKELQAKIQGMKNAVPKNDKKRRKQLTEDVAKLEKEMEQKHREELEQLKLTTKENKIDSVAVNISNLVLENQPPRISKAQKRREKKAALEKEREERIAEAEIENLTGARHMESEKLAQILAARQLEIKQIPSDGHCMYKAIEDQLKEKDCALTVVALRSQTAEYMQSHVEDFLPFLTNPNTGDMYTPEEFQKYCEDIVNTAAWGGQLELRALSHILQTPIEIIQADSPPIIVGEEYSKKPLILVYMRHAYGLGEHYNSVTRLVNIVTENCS
How it was run: (§1)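 HEK293T lysate (495 µg per sample, in Tris/CHAPS/IGEPAL buffer with protease inhibitors) was exposed in triplicate for 3 h to fragment at 200 µM or to vehicle, then to Biotin-Ahx-Ub-VS at 0.5 µM final for 1 h. Labelled DUBs were enriched on NeutrAvidin, digested with LysC and trypsin, and analysed by diaPASEF LC-MS/MS. Spectronaut label-free quantities were normalised to the global median, and values are average log2 ratios of fragment over vehicle from an unpaired t-test. Only proteins with ≥2 unique peptides were used.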

OTUD7B = target: T2, OTUD7B (UniProt Q6GQQ9)
T2 sequence (whole entry): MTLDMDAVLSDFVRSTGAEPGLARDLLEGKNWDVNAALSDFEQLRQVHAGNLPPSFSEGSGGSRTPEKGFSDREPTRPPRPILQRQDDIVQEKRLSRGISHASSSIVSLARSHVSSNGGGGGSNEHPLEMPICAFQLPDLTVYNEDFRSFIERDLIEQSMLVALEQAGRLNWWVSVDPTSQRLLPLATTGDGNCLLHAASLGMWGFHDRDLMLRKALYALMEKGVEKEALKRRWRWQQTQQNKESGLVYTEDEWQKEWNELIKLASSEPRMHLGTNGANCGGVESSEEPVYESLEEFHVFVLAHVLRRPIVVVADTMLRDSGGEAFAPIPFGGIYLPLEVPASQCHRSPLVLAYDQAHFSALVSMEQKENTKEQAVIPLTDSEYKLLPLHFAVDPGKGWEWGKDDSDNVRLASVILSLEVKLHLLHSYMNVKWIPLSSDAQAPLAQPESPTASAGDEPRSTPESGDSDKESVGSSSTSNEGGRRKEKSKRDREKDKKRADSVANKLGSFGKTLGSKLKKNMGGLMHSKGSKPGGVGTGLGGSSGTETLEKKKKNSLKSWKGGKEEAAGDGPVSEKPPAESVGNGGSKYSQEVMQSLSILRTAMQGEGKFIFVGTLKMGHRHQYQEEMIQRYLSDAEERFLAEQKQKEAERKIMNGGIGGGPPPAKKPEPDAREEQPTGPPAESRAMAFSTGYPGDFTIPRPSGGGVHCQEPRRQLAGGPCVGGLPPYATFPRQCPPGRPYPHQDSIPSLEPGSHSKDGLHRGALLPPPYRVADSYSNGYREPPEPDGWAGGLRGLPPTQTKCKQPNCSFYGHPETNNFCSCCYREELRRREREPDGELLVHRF
How it was run: as §1

PRPF8 = PRPF8 (UniProt Q6P2Q9)
How it was run: as §1

PSMD7 = target: T3, PSMD7 (UniProt P51665)
T3 sequence (whole entry): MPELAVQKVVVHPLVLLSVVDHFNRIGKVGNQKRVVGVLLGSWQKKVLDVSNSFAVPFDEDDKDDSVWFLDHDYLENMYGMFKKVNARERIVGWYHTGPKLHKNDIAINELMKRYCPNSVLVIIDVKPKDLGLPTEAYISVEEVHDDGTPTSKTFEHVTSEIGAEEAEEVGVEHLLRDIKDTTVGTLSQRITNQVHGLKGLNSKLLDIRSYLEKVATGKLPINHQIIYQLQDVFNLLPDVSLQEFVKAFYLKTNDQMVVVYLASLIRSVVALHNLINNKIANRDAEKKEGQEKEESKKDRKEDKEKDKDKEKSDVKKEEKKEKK
How it was run: as §1

UCHL1 = UCHL1 (UniProt P09936)
UCHL1, sequence (P09936 whole entry, looked up): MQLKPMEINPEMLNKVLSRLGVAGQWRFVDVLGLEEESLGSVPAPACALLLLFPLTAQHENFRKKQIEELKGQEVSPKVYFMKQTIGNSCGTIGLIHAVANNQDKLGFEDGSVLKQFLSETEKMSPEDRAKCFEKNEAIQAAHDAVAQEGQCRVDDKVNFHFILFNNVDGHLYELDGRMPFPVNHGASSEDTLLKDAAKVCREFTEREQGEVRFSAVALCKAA
How it was run: as §1

UCHL3 = target: T4, UCHL3 (UniProt P15374)
T4 sequence (whole entry): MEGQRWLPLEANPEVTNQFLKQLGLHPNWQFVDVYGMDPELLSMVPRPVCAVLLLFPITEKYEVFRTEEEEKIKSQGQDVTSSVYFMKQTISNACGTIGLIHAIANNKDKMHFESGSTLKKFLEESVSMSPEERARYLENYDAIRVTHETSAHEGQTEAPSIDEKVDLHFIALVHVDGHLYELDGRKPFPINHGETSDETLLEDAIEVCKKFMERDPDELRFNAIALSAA
How it was run: as §1

UCHL5 = target: T5, UCHL5 (UniProt Q9Y5K5)
T5 sequence (whole entry): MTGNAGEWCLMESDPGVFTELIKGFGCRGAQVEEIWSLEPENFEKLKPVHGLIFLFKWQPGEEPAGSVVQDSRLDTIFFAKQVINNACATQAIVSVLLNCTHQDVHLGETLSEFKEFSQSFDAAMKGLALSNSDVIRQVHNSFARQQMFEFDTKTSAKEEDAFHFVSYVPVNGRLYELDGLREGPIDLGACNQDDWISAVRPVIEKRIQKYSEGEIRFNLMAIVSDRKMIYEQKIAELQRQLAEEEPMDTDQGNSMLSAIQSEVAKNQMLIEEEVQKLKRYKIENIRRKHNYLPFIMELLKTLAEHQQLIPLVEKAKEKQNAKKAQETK
How it was run: as §1

USP10 = USP10 (UniProt Q14694)
USP10, sequence (Q14694 whole entry): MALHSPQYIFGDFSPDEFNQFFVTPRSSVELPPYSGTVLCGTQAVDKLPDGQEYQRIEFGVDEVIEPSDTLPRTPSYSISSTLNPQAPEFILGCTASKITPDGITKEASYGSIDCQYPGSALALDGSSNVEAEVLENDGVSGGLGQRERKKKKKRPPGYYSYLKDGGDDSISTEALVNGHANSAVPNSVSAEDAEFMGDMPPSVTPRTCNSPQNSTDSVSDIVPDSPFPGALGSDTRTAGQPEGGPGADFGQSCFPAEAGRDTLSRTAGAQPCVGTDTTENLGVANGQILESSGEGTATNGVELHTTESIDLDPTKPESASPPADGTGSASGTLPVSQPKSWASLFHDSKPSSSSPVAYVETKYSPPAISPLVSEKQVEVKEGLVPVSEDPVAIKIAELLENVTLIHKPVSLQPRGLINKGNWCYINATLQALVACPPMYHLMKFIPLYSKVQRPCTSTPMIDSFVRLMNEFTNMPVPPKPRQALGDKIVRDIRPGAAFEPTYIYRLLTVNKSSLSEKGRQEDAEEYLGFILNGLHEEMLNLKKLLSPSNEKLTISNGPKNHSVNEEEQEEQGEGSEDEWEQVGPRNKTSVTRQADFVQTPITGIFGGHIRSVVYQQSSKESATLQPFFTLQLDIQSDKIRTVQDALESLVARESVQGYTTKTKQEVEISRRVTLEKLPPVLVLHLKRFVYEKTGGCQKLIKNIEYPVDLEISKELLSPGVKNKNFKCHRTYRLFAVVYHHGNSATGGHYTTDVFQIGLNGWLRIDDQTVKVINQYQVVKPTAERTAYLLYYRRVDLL
How it was run: as §1

USP15 = target: T6, USP15 (UniProt Q9Y4E8)
T6 sequence (whole entry): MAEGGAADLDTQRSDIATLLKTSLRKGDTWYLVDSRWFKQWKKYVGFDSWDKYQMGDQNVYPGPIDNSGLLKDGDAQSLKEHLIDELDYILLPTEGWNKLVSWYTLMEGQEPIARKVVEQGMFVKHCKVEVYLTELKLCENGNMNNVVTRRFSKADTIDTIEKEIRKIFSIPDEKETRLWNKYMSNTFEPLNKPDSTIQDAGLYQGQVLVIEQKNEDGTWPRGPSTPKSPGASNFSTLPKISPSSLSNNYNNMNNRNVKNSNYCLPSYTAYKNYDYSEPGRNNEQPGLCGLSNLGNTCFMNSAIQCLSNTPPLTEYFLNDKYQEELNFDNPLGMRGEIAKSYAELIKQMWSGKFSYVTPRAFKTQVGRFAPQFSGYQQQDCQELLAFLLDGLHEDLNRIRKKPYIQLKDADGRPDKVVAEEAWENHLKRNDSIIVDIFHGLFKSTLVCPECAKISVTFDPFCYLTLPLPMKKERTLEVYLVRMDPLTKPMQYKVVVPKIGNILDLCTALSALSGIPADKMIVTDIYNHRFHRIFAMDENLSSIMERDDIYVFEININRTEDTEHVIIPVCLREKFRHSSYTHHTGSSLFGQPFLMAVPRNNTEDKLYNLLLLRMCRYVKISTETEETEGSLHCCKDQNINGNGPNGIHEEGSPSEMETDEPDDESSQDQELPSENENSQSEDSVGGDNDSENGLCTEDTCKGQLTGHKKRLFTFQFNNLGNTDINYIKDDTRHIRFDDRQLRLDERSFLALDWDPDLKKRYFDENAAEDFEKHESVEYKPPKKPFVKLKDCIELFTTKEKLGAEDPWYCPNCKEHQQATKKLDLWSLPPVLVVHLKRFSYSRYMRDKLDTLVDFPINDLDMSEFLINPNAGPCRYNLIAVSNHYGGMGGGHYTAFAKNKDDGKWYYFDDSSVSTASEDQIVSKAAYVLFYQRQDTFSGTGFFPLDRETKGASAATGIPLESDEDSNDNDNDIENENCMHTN
How it was run: as §1

USP16 = USP16 (UniProt Q9Y5T5)
USP16, sequence (Q9Y5T5 whole entry, looked up): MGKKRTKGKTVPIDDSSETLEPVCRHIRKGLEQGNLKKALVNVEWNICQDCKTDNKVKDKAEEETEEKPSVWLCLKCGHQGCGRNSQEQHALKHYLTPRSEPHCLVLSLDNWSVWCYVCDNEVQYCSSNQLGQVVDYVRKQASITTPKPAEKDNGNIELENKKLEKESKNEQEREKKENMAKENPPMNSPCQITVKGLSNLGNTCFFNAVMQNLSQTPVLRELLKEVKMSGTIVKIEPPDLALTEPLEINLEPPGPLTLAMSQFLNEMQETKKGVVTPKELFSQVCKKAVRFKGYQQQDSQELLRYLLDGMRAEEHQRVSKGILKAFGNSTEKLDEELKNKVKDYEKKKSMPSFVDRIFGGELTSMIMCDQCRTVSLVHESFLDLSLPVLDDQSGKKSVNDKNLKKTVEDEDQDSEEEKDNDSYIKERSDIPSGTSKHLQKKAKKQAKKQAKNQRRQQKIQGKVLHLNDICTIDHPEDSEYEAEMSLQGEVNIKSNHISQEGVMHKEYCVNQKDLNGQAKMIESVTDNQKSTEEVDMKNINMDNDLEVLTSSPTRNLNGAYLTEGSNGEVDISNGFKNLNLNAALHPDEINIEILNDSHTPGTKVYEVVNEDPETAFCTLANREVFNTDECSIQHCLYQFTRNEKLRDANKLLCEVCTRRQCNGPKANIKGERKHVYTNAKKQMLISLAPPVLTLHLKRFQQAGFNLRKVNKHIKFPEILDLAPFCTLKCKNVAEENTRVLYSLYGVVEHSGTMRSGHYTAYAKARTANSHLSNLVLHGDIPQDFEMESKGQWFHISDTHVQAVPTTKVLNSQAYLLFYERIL
How it was run: as §1

Measured: log2 ratio of Biotin-Ahx-Ub-VS probe labelling

O=C(CCl)NCCC1=CCCCC1
active: UCHL1 -1.6
inactive: OTUD6B -0.254 | OTUD7B -0.269 | PRPF8 0.145 | PSMD7 0.0106 | UCHL3 0.284 | UCHL5 -0.111 | USP10 -0.0126 | USP15 -0.103 | USP16 -0.0314
